From PubChem BioAssay
Activity calls are given as the source filed them.

Columns and labels:
Albumin (Bos taurus) = Albumin (Bos taurus) (UniProt P02769); assay: compounds binding labelled BSA control protein – biochemical, small-molecule microarray, Alexa647 label, 635/667 nm fluorescence, artefact control for SMM control protein annotation, profiling panel (AID 1118); conditions: BSA-A647 binding, fluorescence 635 nm, higher = more signal;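 also: score merges 667 nm emission intensity and signal-to-noise per printed compound spot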
Albumin (Bos taurus), sequence (P02769 whole entry, looked up): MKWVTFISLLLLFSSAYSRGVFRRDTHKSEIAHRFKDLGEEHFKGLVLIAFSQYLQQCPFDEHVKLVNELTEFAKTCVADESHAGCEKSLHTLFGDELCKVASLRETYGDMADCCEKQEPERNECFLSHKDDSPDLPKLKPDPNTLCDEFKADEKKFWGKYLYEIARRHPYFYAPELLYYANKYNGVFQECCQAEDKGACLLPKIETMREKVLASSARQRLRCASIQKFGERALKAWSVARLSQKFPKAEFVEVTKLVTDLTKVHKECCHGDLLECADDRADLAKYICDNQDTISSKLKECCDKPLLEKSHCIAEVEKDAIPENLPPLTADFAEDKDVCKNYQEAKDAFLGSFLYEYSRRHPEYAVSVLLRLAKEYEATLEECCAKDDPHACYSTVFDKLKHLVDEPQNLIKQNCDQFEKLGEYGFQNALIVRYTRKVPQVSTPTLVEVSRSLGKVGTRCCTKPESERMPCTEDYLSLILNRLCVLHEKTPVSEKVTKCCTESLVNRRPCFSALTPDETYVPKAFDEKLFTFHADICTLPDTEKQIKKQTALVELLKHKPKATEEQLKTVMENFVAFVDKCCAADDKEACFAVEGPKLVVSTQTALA

[1] = probe aXIP binding to arrayed compounds – biochemical, NeuroSMM set, 635/667 nm fluorescence, primary screen (AID 1119); conditions: small-molecule microarray, higher = more signal, called active from +8 up or from −8 down;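 also: probe is the protein aXip251-270 applied at 1 µg/mL to compound-printed slides; binding of probe to printed compounds measured as 667 nm fluorescence plus signal to noise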
[2] = probe aNOTCH3 binding on compound microarray – biochemical, small-molecule microarray, 635/667 nm fluorescence, primary screen (AID 1120); conditions: higher = more signal;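 also: probe is a biotin-tagged antibody raised against NOTCH3 rather than NOTCH3 protein; score merges spot fluorescence near 667 nm with spot signal to noise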
[3] = probe aNOTCH2 binding on compound microarray – biochemical, small-molecule microarray, 635/667 nm fluorescence, primary screen (AID 1121); conditions: higher = more signal;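 also: score merges feature fluorescence read at 667 nm with its signal to noise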
[4] = target: Carbonic anhydrase 2 (Homo sapiens) (UniProt P00918); assay: compounds binding carbonic anhydrase 2 – biochemical, small-molecule microarray, Alexa647-labelled CAII, profiling panel (AID 1122); conditions: CAII-A647 binding fluorescence, higher = more signal
[5] = COS7 lysate on small-molecule microarray, probe aHis, 635 nm (AID 1123); conditions: COS7 cell lysate, fluorescence, higher = more signal;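 also: z-score combines 667nm fluorescence intensity with signal-to-noise per printed compound spot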
[6] = probe aLAP1 signal on lysate-treated microarray – cell lysate, small-molecule microarray, COS7 lysate, primary screen (AID 1124); conditions: probe aLAP1, fluorescence, higher = more signal;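 also: lysate comes from COS7 cells expressing LAP1 and is applied at 0.3 µg/mL; score merges spot fluorescence near 667 nm with signal-to-noise over triplicate slides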
Sam68 (KHDRBS1) = assay: compounds binding KHDRBS1 protein – biochemical, small-molecule microarray, 635 nm fluorescence, primary screen (AID 1125); conditions: higher = more signal;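 also: score merges 667 nm channel intensity with signal to noise over triplicate slides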
[7] = test system: Chordin-like protein 2 (CHRDL2); assay: compounds binding chordin-like 2 – biochemical, small-molecule microarray, 635 nm fluorescence, primary screen (AID 1126); conditions: fluorescence 635 nm, higher = more signal;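 also: printed compound slides probed with Chrdl2 protein at 4 µg/mL for 1 h at 4 C; score merges 667 nm emission intensity with signal to noise over three replicate slides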
[8] = target: Concanavalin-A (Canavalia ensiformis) (UniProt P02866); assay: compounds binding concanavalin A lectin – biochemical, small-molecule microarray, Alexa647 label, 635 nm, artefact control for SMM control protein annotation, primary screen (AID 1127); conditions: ConA-A647 binding fluorescence, higher = more signal;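 also: z combines 667 nm emission intensity with signal-to-noise across three replicate slides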
Concanavalin-A (Canavalia ensiformis), sequence (P02866 whole entry, looked up): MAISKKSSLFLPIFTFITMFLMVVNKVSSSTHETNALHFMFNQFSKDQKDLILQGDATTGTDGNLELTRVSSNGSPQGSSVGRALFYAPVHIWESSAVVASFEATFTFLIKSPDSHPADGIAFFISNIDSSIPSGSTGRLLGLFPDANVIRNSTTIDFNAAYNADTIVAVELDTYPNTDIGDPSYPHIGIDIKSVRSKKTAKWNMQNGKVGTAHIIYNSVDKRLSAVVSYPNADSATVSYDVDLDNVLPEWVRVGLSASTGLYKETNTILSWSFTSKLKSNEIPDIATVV

SMILES: C=CCC(OC(C)=O)[C@@H]1[C@@H](N(Cc2cccc3ccccc23)C(=O)Cc2ccc(OC)cc2)c2cc(OCCCO)ccc2N1C(=O)c1ccc(-c2ccccc2)cc1 (stereo not given in full)
- composite z-score (Albumin (Bos taurus)): 0.249
- composite Z-score [1]: -0.166 (inactive)
- composite z-score [2]: -0.0647
- composite z-score [3]: -0.0895
- composite z-score [4]: -0.0283
- composite z-score [5]: 0.917
- composite z-score [6]: 0.181
- composite z-score (Sam68 (KHDRBS1)): -0.189
- composite z-score [7]: 0.0133
- composite z-score [8]: -0.285

SMILES: CC1CC/C=C\[C@H]2OC34C=CCN(C(C)C)C(=O)[C@H]3N(CCO)C(=O)[C@@H]4C2C(=O)O1 (stereo not given in full)
- composite z-score (Albumin (Bos taurus)): -0.935
- composite Z-score [1]: -0.0467 (inactive)
- composite z-score [2]: -0.312
- composite z-score [3]: -0.125
- composite z-score [4]: 0.933
- composite z-score [5]: -0.31
- composite z-score [6]: 0.492
- composite z-score (Sam68 (KHDRBS1)): -0.175
- composite z-score [7]: -1.26
- composite z-score [8]: -1.8

SMILES: COc1cc(NN2C(C(O)c3ccc(N(C)C)cc3)C=CC3C(=O)N(c4ccccc4)C(=O)C32)cc(OC)c1OC (stereo not given)
- composite z-score (Albumin (Bos taurus)): 0.353
- composite Z-score [1]: 0.785 (inactive)
- composite z-score [2]: 0.448
- composite z-score [3]: 0.0606
- composite z-score [4]: 0.192
- composite z-score [5]: 0.68
- composite z-score [6]: -0.196
- composite z-score (Sam68 (KHDRBS1)): 0.913
- composite z-score [7]: -0.148
- composite z-score [8]: 0.0693

SMILES: CC1CC/C=C\[C@H]2OC34C=CCN(c5ccc(Cl)cc5)C(=O)[C@H]3N(C(C)CO)C(=O)[C@]4(C)C2C(=O)O1 (stereo not given in full)
- composite z-score (Albumin (Bos taurus)): -1.07
- composite Z-score [1]: -0.408 (inactive)
- composite z-score [2]: -0.322
- composite z-score [3]: -0.14
- composite z-score [4]: 0.768
- composite z-score [5]: -0.66
- composite z-score [6]: 1.27
- composite z-score (Sam68 (KHDRBS1)): -0.297
- composite z-score [7]: -0.482
- composite z-score [8]: -0.863

SMILES: O=c1cccc(-c2ccc([N+](=O)[O-])cc2)o1
- composite z-score (Albumin (Bos taurus)): -0.293
- composite Z-score [1]: 0.46 (inactive)
- composite z-score [2]: 0.0692
- composite z-score [3]: -0.154
- composite z-score [4]: 0.365
- composite z-score [5]: 0.403
- composite z-score [6]: 0.633
- composite z-score (Sam68 (KHDRBS1)): 0.795
- composite z-score [7]: 0.075
- composite z-score [8]: -0.549

SMILES: Cc1cc(C)c(C(O)C2C=CC3C(=O)N(c4ccccc4)C(=O)C3N2Nc2ccccc2F)c(C)c1 (stereo not given)
- composite z-score (Albumin (Bos taurus)): 0.553
- composite Z-score [1]: 0.224 (inactive)
- composite z-score [2]: 0.0602
- composite z-score [3]: 0.0278
- composite z-score [4]: 0.365
- composite z-score [5]: 1.08
- composite z-score [6]: 0.725
- composite z-score (Sam68 (KHDRBS1)): -0.186
- composite z-score [7]: 0.0036
- composite z-score [8]: 0.511

SMILES: COCCOC(=O)N1C(=O)[C@@]2(c3cc(C#CC4=CCCCC4)ccc31)[C@H](c1ccccc1OCCO)N1[C@H](c3ccccc3)[C@H](c3ccccc3)OC(=O)[C@H]1[C@@H]2C(=O)N1CCN(c2ncccn2)CC1
- composite z-score (Albumin (Bos taurus)): 0.326
- composite Z-score [1]: -0.17 (inactive)
- composite z-score [2]: 0.212
- composite z-score [3]: -0.154
- composite z-score [4]: 0.214
- composite z-score [5]: 0.634
- composite z-score [6]: 0.297
- composite z-score (Sam68 (KHDRBS1)): 1.06
- composite z-score [7]: 0.374
- composite z-score [8]: 1.06

SMILES: CCCC#C[Si](O[C@H](CC)c1cn([C@H](C)c2ccccc2)nn1)(C(C)C)C(C)C
- composite z-score (Albumin (Bos taurus)): 0.468
- composite Z-score [1]: 0.381 (inactive)
- composite z-score [2]: -0.112
- composite z-score [3]: -0.0317
- composite z-score [4]: 0.26
- composite z-score [5]: 0.47
- composite z-score [6]: -0.0249
- composite z-score (Sam68 (KHDRBS1)): 0.702
- composite z-score [7]: 0.169
- composite z-score [8]: 0.488

SMILES: COc1ccc([Si](C)(C)[C@@H]2[C@@H](CC(=O)N3CCC[C@H]3CO)O[C@]3(C(=O)N(Cc4cccc(N5C(=O)COc6ccccc65)c4)c4ccccc43)[C@H]2C)cc1
- composite z-score (Albumin (Bos taurus)): 0.577
- composite Z-score [1]: 0.254 (inactive)
- composite z-score [2]: -0.0821
- composite z-score [3]: -0.167
- composite z-score [4]: 0.462
- composite z-score [5]: 0.664
- composite z-score [6]: 0.271
- composite z-score (Sam68 (KHDRBS1)): 1.3
- composite z-score [7]: 0.291
- composite z-score [8]: 1.12

SMILES: CCN(CC)c1ccc(N2CC=CC34O[C@@H]5/C=C\CCCOC(=O)C5[C@H]3C(=O)N(C(C)CO)[C@@H]4C2=O)cc1 (stereo not given in full)
- composite z-score (Albumin (Bos taurus)): 0.288
- composite Z-score [1]: -0.463 (inactive)
- composite z-score [2]: -0.0647
- composite z-score [3]: -0.0862
- composite z-score [4]: 0.732
- composite z-score [5]: 0.121
- composite z-score [6]: 0.248
- composite z-score (Sam68 (KHDRBS1)): 0.11
- composite z-score [7]: 0.259
- composite z-score [8]: -0.529

SMILES: CCC1=C2CN(Cc3ccccc3)[C@@H](C(=O)Cc3ccccc3)C2C=CCC1 (stereo not given in full)
- composite z-score (Albumin (Bos taurus)): 0.912
- composite Z-score [1]: -0.496 (inactive)
- composite z-score [2]: 0.0293
- composite z-score [3]: -0.149
- composite z-score [4]: 0.679
- composite z-score [5]: 1.58
- composite z-score [6]: -0.186
- composite z-score (Sam68 (KHDRBS1)): 0.169
- composite z-score [7]: -0.263
- composite z-score [8]: 0.351

SMILES: [N-]=[N+]=Nc1ccccc1C[C@]1(C(=O)N2CCOCC2)COC(c2ccc(OCCCO)cc2)=N1
- composite z-score (Albumin (Bos taurus)): 0.808
- composite Z-score [1]: 0.04 (inactive)
- composite z-score [2]: 0.373
- composite z-score [3]: -0.118
- composite z-score [4]: 0.763
- composite z-score [5]: 2.21
- composite z-score [6]: -0.181
- composite z-score (Sam68 (KHDRBS1)): 1.29
- composite z-score [7]: -0.646
- composite z-score [8]: 0.99

SMILES: COc1cc2c(cc1O)C(c1cccs1)N(Cc1cc3c(cc1Br)OCO3)CC2 (stereo not given)
- composite z-score (Albumin (Bos taurus)): 0.794
- composite Z-score [1]: 0.715 (inactive)
- composite z-score [2]: 0.0438
- composite z-score [3]: -0.0397
- composite z-score [4]: 0.723
- composite z-score [5]: 2.92
- composite z-score [6]: 1.03
- composite z-score (Sam68 (KHDRBS1)): 1.04
- composite z-score [7]: 0.417
- composite z-score [8]: 1.12

SMILES: C=CCNC(=O)[C@@H]1[C@H]2C(=O)O[C@H](c3ccccc3)[C@H](c3ccccc3)N2[C@H](c2ccccc2OCCO)[C@@]12C(=O)Nc1ccc(C#CCCO)cc12
- composite z-score (Albumin (Bos taurus)): -0.162
- composite Z-score [1]: -0.433 (inactive)
- composite z-score [2]: -0.0302
- composite z-score [3]: -0.147
- composite z-score [4]: 0.675
- composite z-score [5]: 0.71
- composite z-score [6]: 0.452
- composite z-score (Sam68 (KHDRBS1)): 0.826
- composite z-score [7]: 1.13
- composite z-score [8]: 1.15

SMILES: COc1cc2c(cc1O)C(C1CC1)N(Cc1cccc(OC(F)(F)F)c1)CC2 (stereo not given)
- composite z-score (Albumin (Bos taurus)): 0.353
- composite Z-score [1]: 0.926 (inactive)
- composite z-score [2]: -0.0824
- composite z-score [3]: -0.0846
- composite z-score [4]: 0.814
- composite z-score [5]: 1.06
- composite z-score [6]: 0.762
- composite z-score (Sam68 (KHDRBS1)): -0.316
- composite z-score [7]: 0.13
- composite z-score [8]: -0.744

SMILES: COCCOC(=O)N1C(=O)[C@@]2(c3ccccc31)[C@H](C(=O)NC[C@H](O)c1ccccc1)[C@H]1C(=O)O[C@H](c3ccccc3)[C@H](c3ccccc3)N1[C@@H]2c1ccc(O)cc1
- composite z-score (Albumin (Bos taurus)): -0.411
- composite Z-score [1]: 0.244 (inactive)
- composite z-score [2]: -0.198
- composite z-score [3]: 0.0377
- composite z-score [4]: 0.432
- composite z-score [5]: 2.28
- composite z-score [6]: 0.236
- composite z-score (Sam68 (KHDRBS1)): 1.3
- composite z-score [7]: 1.04
- composite z-score [8]: 1.12
